From PubChem BioAssay AID1878 (Sanford-Burnham Center for Chemical Genomics, 2009) come the findings set out here.

The whole screen tested about 1,000 compounds, of which about 200 (20%) were called active. Not all results are given here. Measured potencies and affinities stand elsewhere. Unmarked numbers belong to inactive results. No stated cut-off is given here; in the data, active means inhibition above about 55%; inactive means the rest.

Dual specificity protein phosphatase 3 (Homo sapiens), sequence (P51452 whole entry, looked up): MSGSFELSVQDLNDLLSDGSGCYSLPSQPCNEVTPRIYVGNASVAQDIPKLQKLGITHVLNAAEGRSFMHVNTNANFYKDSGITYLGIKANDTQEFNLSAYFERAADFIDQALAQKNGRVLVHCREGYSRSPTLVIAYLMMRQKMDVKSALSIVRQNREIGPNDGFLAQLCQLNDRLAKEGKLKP

The assay addresses Dual specificity protein phosphatase 3 (Homo sapiens) (UniProt P51452). As to the kind of experiment: VHR1 phosphatase inhibitors, biochemical (AID 1878). The settings on record: recombinant VHR phosphatase, fluorogenic substrate; at 13.3 µM; stronger effect = higher value.
In general, inhibition refers to the relative decrease from the control value, in per cent. In the case of `O=S(=O)(NC(=NCc1ccccc1)c1ccccc1)c1ccccc1`, the inhibition is -7.7%.

For the compound `CN(C)C(=O)OCC1COc2ccccc2O1` (centres undefined), the inhibition was 0.1%.

For the compound `CSCCNC(=O)c1ccc2nc(Cc3ccccc3F)oc2c1`, the inhibition is -8.6%. In the case of `O=[N+]([O-])c1ccc(-c2nnc(S)n2-c2ccccc2)cc1` it was -5.8%. Under `CCCCN(Cc1ccco1)C(=O)C1CCCN(c2ncnc3c2nc2n3CCCCC2)C1` (centres undefined) stands -4.3%; under `O=C(NCCN1CCCCC1)Nc1ccccc1F`, 18.4%. Under `CCC1CCCCN1CCCNS(=O)(=O)c1ccc2c(c1)oc(=O)n2C` (centres undefined) stands -1.5%. Turning to `O=C(NCc1c(O)ccc2ccccc12)c1ccccc1`, the inhibition was 2.1%. For the compound `CCC(C(=O)NCCCN1CCN(C)CC1)n1nc(C)n2c(cc3occc32)c1=O` (centres undefined), the inhibition was -10.7%. In the case of `O=c1[nH]c2ccc(NS(=O)(=O)c3ccc(F)c(Cl)c3)cc2[nH]1` it was -7.2%.

As for `CSCCC1NC(=S)N(Cc2ccccc2)C1=O` (centres undefined), the inhibition is -5.4%. Under `O=C(C1CCN(S(=O)(=O)c2cccs2)CC1)N1CCc2ccccc2C1` stands -7.4%. For the compound `Cc1ccc(NC(=O)Nc2nnc(-c3ccncc3)s2)cc1C`, the inhibition was 94.2% (active). In the case of `O=C1CN(c2ccc(F)cc2)C(=S)N1c1ccccc1` it was 4.8%. Under `O=C(COc1ccc2c(-c3ccccc3)cc(=O)oc2c1)Nc1ccc(CCO)cc1` stands 84.8% (active); under `O=C(CSc1n[nH]c(=O)[nH]c1=O)Nc1ccc2c(c1)C(=O)c1ccccc1C2=O`, 98% (active). On to `CCOCCn1c2ccccc2c2nc3ccccc3nc21`, for which the inhibition was -4.2%. In the case of `Cc1sc2ncn(CC(=O)N3CCCC(C)C3)c(=O)c2c1S(=O)(=O)N1CCCCC1` (centres undefined) it was 7.1%; in that of `COc1cccc(C2c3[nH]c4ccccc4c3C[C@H]3C(=O)N(CCCOC(C)C)CC(=O)N23)c1` (some centres undefined), 10.9%; in that of `Cc1ccc(-n2nc3c(=O)n(CCCC(=O)NC4CCC(C)CC4)nc(C)c3c2C)cc1` (centres undefined), 23.9%. For the compound `CCC(N)Cc1c[nH]c2ccccc12` (centres undefined), the inhibition was 14.4%. Under `CN1CCC(N(C)S(=O)(=O)c2ccc(Cl)cc2)CC1` stands -9.6%; under `Cc1ccc2oc(Nc3nc(-c4ccccc4)cc(=O)[nH]3)nc2c1`, 61.1% (active); under `O=C(O)CN1C(=O)/C(=C2\C(=O)N(Cc3ccccc3Cl)c3ccccc32)SC1=S`, 96.7% (active). Under `O=C(Nc1ccncc1)c1cc(-c2ccccn2)nc2ccc(Br)cc12` stands 84.4% (active); under `O=C(CN1CCN(c2ccc(O)cc2)CC1)N1CCc2ccccc21`, -16.5%. In the case of `Cc1ccc(OCCCCN2CCCCC2)cc1` it was 6.5%.

In the case of `CN(c1ccccc1)S(=O)(=O)c1nnc(NC(=O)C2CCCCC2)s1`, the inhibition is -1.3%.

Turning to `CCCCNC(=O)CCc1c(C)nc2c(c(C)nn2-c2ccccc2)c1C`, the inhibition is -6.7%. Under `Cc1c(C)c2ccc(O[C@@H]3O[C@H](CO)[C@H](O)[C@H](O)[C@H]3O)c(C)c2oc1=O` stands -3.5%. Under `CCN(CC)CCCNC(=O)c1ccc(C)c(NC(=O)C2=C(C)OCCS2)c1` stands 5.7%. In the case of `Cc1ccccc1S(=O)(=O)Cc1ccc(C(=O)NCCCN2CCCC2)o1` it was -7.1%; in that of `O=C(CCc1nnc2ccc(NCc3ccccc3)nn12)NC1CCCCC1`, 4.6%; in that of `O=C(c1ccc(CS(=O)c2ccccc2Cl)o1)N1CCN(c2ccccc2)CC1` (centres undefined), 2.8%. Consider `CC(C)[C@H](NC(=O)C1CCN(S(=O)(=O)c2ccccc2)CC1)C(=O)NCc1ccccc1`, for which the inhibition is 12.2%. As to `COc1cc(/C=C2/C(=O)N(c3cccc(Br)c3)N=C2C)cc(OC)c1O`, the inhibition was 6.8%. In the case of `CN(C)c1nc(-c2ccccc2)c2cc(Cl)ccc2n1` it was 9%; in that of `O=[N+]([O-])c1ccc(Oc2cccc3cccnc23)c(Cl)c1`, -14.5%. In the case of `NC(=O)c1ccc(NC(=O)CS(=O)(=O)c2cn(CC(=O)N3CCCC3)c3ccccc23)cc1` it was -13.4%; in that of `O=C(O)c1ccc(-n2cccc2/C=C2/SC(=O)N(CC(=O)N3CCCC3)C2=O)cc1`, 96.8% (active). On to `Cc1ccc(NC(=O)NCCN2CCCCC2)cc1C`, for which the inhibition is -2%.

As for `C/C(=N\NC(=O)c1c(C)nc2ccccn12)c1ccccc1F`, the inhibition was -12.4%.

In the case of `COc1ccc(NC2CCCN(C(=O)c3oc(C)cc3C)C2)cc1OC` (centres undefined), the inhibition was 1.1%. In the case of `COCCNc1cc(C)nc2c3c(C)cc(C)nc3nn12` it was 9.5%.

In the case of `Cc1ccc(Oc2coc3cc(O)ccc3c2=O)cc1`, the inhibition is 1%. In the case of `CCN(CC)c1ccc(NC(=O)CCNS(=O)(=O)c2ccc3c(c2)CCC(=O)N3)c(C)c1` it was -13.1%; in that of `O=C(O)Cn1nc2c3c(cccc3c1=O)-c1ccccc1-2`, -3.4%; in that of `O=C(Nc1cccc(Cl)c1)OCCOc1ccccc1`, -0.9%. Under `CCOC(=O)c1c(C)[nH]c(C)c1S(=O)(=O)NC1CCN(C(=O)OCC)CC1` stands -2%; under `CCOc1ccc(CNS(=O)(=O)c2cc(CN3C(=O)c4cccnc4C3=O)ccc2OC)cc1`, -2.7%; under `O=C(NCCCN1CCCCC1)c1ccc(CS(=O)c2ccc(Cl)cc2)o1` (centres undefined), -3.5%. `COc1ccc(OC)c(NC(=O)Cc2coc3ccc4ccccc4c23)c1`: the inhibition is -4.5%. Regarding `COc1ccc(NC(=O)CSc2ccc3nnc(CCNC(=O)c4ccccc4)n3n2)cc1`, the inhibition is -4.5%. In the case of `CN(C)C(=O)/C(=C/c1ccc(-c2cccc([N+](=O)[O-])c2)o1)NC(=O)c1ccccc1`, the inhibition is 1.2%.

For `O=C(Cn1cnc2c(oc3nc4c(cc32)CCCC4)c1=O)Nc1cccc(Cl)c1`, the inhibition was 37.7%. Turning to `O=C(Nc1ccc(-n2nncc2-c2ccco2)cc1)c1cc2ccccc2oc1=O`, the inhibition is 96.1% (active).

For `Cn1c(CNC(=O)CCNC(=O)c2cccc(Br)c2)cc(=O)n(C)c1=O`, the inhibition is -19.2%. In the case of `COc1cc(CCNC(=O)c2ccccc2NC(=O)C2=C(C)OCCS2)cc(OC)c1OC` it was -10.3%; in that of `C/C(=N\NC(=O)C1CCCC1)c1ccc(Cl)cc1`, 3.5%.

In the case of `CC(C)NC(=O)CN1C(=O)CSc2ccc(S(=O)(=O)N3CCCC3)cc21`, the inhibition is 15.9%.

Consider `CCCCCCN1CC(=O)N2Cc3[nH]c4ccccc4c3C[C@H]2C1=O`, for which the inhibition is 11.5%. Under `CCOc1ccc(C2NC(=O)c3ccccc3O2)cc1OC` (centres undefined) stands -17.6%. In the case of `COc1ccc(-n2nc(C(=O)NCC3CCCO3)c3ccccc3c2=O)cc1` (centres undefined) it was -4%; in that of `CCNC(=O)c1cc(Br)ccc1Cl`, -8.7%; in that of `O=C(CCNC(=O)N1CC(=O)Nc2ccccc21)Nc1cccc(Cl)c1`, 2%. Consider `COc1ccc(/C=N\NC(=O)c2cc(O)c(O)c(O)c2)cc1CN1CCN(c2ccc(F)cc2)CC1`, for which the inhibition was -34.7%.

With `CCCC(=O)Nc1ccc(S(=O)(=O)N2CCOCC2)cc1`, the inhibition was -5.6%. In the case of `Cc1cc(Cl)cc(Cl)c1OCCN1CCCC1` it was -2.7%; in that of `Nc1cc(=O)[nH]c(SCCSc2ccc(F)cc2)n1`, -2.2%. In the case of `COc1ccc2c(C)nc(N/C(N)=N/S(=O)(=O)c3ccc(C)cc3)nc2c1` it was 26.9%; in that of `COc1ccc(S(=O)(=O)NCC2CCCN(Cc3cn(C)nc3C)C2)cc1` (centres undefined), 0.5%. Under `Nc1nonc1-c1nc2ccccc2n1CC(=O)N/N=C/c1ccc(-c2cccc(C(=O)O)c2)o1` stands 73.2% (active); under `CC(C)(C)c1cc(=O)n2[nH]c(N)nc2n1`, -15.2%.

With `COc1cc(NC(=O)CSc2ncnc3sc4c(c23)CCCC4)c(C(=O)O)cc1OC`, the inhibition is 55.5% (active). In the case of `CCC(C)NC(=O)c1ccc(CSCc2ccc(Cl)cc2)o1` (centres undefined) it was -3.4%; in that of `COc1ccc(-c2n[nH]c3c2CN(C(=O)c2ccc(OC)c(OC)c2)CC3)cc1`, -2.9%.

As for `CCCNC(=O)CN1C(=O)COc2ccc(S(=O)(=O)N3CC(C)CC(C)C3)cc21` (centres undefined), the inhibition was 5%. As to `CC(=O)Nc1ccc(N2C(=O)CSC2c2cccc(Br)c2)cc1` (centres undefined), the inhibition is 1.4%.

As to `Cc1cccc(NC(=O)COc2ccc(/C=C\c3[nH]c(=O)[nH]c(=O)c3[N+](=O)[O-])cc2)c1`, the inhibition is 98.7% (active). With `CC(=O)N1CC(=O)Nc2ccc(F)cc2C1c1ccccc1` (centres undefined), the inhibition is 32.3%.

Regarding `CC(C(=O)O)N1C(=O)/C(=C/C=C/c2ccco2)SC1=S` (centres undefined), the inhibition is 97.9% (active). For `Cc1ccccc1N1C(=O)C2ON(c3ccccc3)C(c3ccncc3)C2C1=O` (centres undefined), the inhibition is -3.4%.

Regarding `CCN(CC)c1ccc(NS(=O)(=O)c2ccc(-c3ccc(=O)[nH]n3)o2)c(C)c1`, the inhibition is -2.9%.

Consider `c1cncc(-c2nc(-c3ccc4c(c3)OCCO4)cs2)c1`, for which the inhibition was -10.9%. On to `COc1ccc(OCC(=O)Nc2nc3c(s2)CCCC3)cc1`, for which the inhibition is 1.9%. With `COc1cccc(N2CCN(c3ccc4nnc(CCC(=O)Nc5ccc(F)cc5F)n4n3)CC2)c1`, the inhibition is 6.6%. Under `CCCCNC(=O)c1cn(C)c2ccc(S(=O)(=O)N3CCCC3)cc2c1=O` stands -4%. With `Cc1ccc(-c2nc3ccccc3s2)cc1NC(=O)c1cc(-n2cnnc2)ccc1Cl`, the inhibition is 63.4% (active). Under `Cc1cccc(NC(=O)Cc2nnc(NC(=O)Nc3ccccc3F)s2)c1` stands 16.3%.

`O=C(O)CCCN1C(=O)c2ccccc2Sc2ncccc21`: the inhibition is 2.1%. In the case of `COc1cc(-c2c(NC(=O)c3ccco3)oc3ccccc3c2=O)cc(OC)c1OC` it was -9.9%. Take `C/C(=N\NC(=O)c1ccc(OC2OCCOC2Oc2ccc(C(=O)N/N=C(\C)c3ccncc3)cc2)cc1)c1ccncc1` (centres undefined): the inhibition was 92.7% (active). Take `CN1CC(=O)N2Cc3[nH]c4ccccc4c3C[C@H]2C1=O`: the inhibition was 11.2%. In the case of `CCOC(=O)C1(Cc2ccccc2)CCCN(C(=O)c2ccc(-n3ccnc3)cc2)C1` (centres undefined) it was -9.5%.
